Source: article PMC5540273 (PLoS ONE, 2017)

Assays:
Settings in all cases: concentration: 1 μM,replicates: in singlicate; n = 1
MAP3K15 = test system: MAP3K15
MAP3K1 = test system: MAP3K1
MAP3K2 = test system: MAP3K2
MAP3K3 = test system: MAP3K3
MAP3K4 = test system: MAP3K4
MAP4K2 = test system: MAP4K2
MAP4K3 = test system: MAP4K3
MAP4K4 = test system: MAP4K4
MAP4K5 = test system: MAP4K5
MAPKAPK2 = test system: MAPKAPK2
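Also: KINOMEscan kinase panel screen.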

| SMILES | %Inh (MAP3K15) | %Inh (MAP3K1) | %Inh (MAP3K2) | %Inh (MAP3K3) | %Inh (MAP3K4) | %Inh (MAP4K2) | %Inh (MAP4K3) | %Inh (MAP4K4) | %Inh (MAP4K5) | %Inh (MAPKAPK2) |
| --- | --- | --- | --- | --- | --- | --- | --- | --- | --- | --- |
| COC(=O)Nc1nc2cc(Oc3ccc(NC(=O)Nc4cc(C(F)(F)F)ccc4Cl)cc3)ccc2[nH]1.Cl [GW697465] | 0% | 14% | 0% | 0% | 1% | 0% | 0% | 12% | 23% | 14% |
| Cl.Cl.NC[C@H](CC1CCCCC1)NC(=O)c1ccc(-c2ccnc3[nH]ccc23)s1 [GSK1581428] | 25% | 12% | 40% | 33% | 10% | 95.7% | 47% | 20% | 12% | 0% |
| NC(=O)c1ccc(-c2cc3ncnc(SCC(=O)O)c3s2)cc1 | 0% | 0% | 0% | 0% | 0% | 0% | 0% | 5% | 1% | 0% |
| O=C(Nc1ccccc1)c1cccc(Oc2ccc3nccn3n2)c1 | 0% | 10% | 0% | 0% | 20% | 2% | 0% | 0% | 0% | 0% |
| COc1cc2c(Nc3ccc(NC(=O)c4ccccc4)cc3)ncnc2cc1OCCCN1CCOCC1 [GSK301329] | 0% | 9% | 11% | 0% | 47% | 0% | 6% | 11% | 63% | 23% |
| O=C(NCC1CC1)c1ccc(-c2cc(C(=O)NC3CC3)ccc2F)cc1 [GW810445] | 0% | 0% | 0% | 0% | 0% | 0% | 0% | 0% | 0% | 0% |
| c1ccc(Oc2ccc(Nc3ccnc4ccc(-c5ccccn5)cc34)cc2)cc1 [GW407034] | 0% | 14% | 14% | 0% | 17% | 0% | 11% | 21% | 13% | 24% |
| Cn1ccc2ncnc(Oc3ccc(NC(=O)Nc4ccnc(C(F)(F)F)c4)c(Cl)c3)c21 | 0% | 0% | 0% | 6% | 0% | 0% | 3% | 0% | 0% | 1% |
| O=C(Nc1n[nH]c2cc(-c3ccco3)ccc12)C1CC1 [SB-737447] | 17% | 0% | 23% | 24% | 0% | 2% | 5% | 21% | 0% | 0% |
| Cn1cc(-c2cccc3c(N)c(C(N)=O)nnc23)cn1 | 7% | 29% | 14% | 30% | 95% | 0% | 8% | 22% | 14% | 0% |
| O=C(Nc1cccc(C(F)(F)F)c1)c1cccc(Oc2ccc3nccn3n2)c1 | 1% | 21% | 19% | 0% | 22% | 0% | 8% | 14% | 23% | 0% |
| CC(C)c1nc(-c2cccc(NS(=O)(=O)c3ccccc3)c2)c(-c2ccnc(Nc3ccc4c(c3)CN(C)CC4)n2)s1 [GSK1649598] | 30% | 6% | 98.5% | 84% | 79% | 0% | 96.9% | 95.5% | 98.9% | 0% |
| Cl.Nc1n[nH]c2cc(-c3ccccn3)ccc12 [GSK2189892] | 0% | 0% | 0% | 0% | 0% | 0% | 0% | 6% | 0% | 7% |
| O=c1[nH]cc(-c2ccc(O)cc2)c2sc(-c3ccncc3)cc12 [GSK1033723] | 0% | 13% | 7% | 0% | 0% | 0% | 0% | 0% | 0% | 0% |
| Cn1ccc2ncnc(Oc3ccc(NC(=O)Nc4cnn(C(C)(C)C)c4)c(Cl)c3)c21 | 0% | 7% | 0% | 9% | 1% | 4% | 0% | 52% | 0% | 7% |
| C[C@@H](Oc1cc(-n2cnc3cc(-c4cnn(C)c4)ccc32)sc1C(N)=O)c1ccccc1Cl [GSK580432] | 12% | 90.6% | 20% | 20% | 37% | 60% | 93.8% | 32% | 98.9% | 0% |
| C[C@@H]1CNc2c(sc3ccc4nc(-c5ccc(O)cc5)ccc4c23)C(=O)N1 | 61% | 0% | 12% | 11% | 16% | 85% | 31% | 26% | 13% | 99% |

| SMILES | %Inh (MAP3K15) | %Inh (MAP3K1) | %Inh (MAP3K2) | %Inh (MAP3K3) | %Inh (MAP3K4) | %Inh (MAP4K2) | %Inh (MAP4K3) | %Inh (MAP4K4) | %Inh (MAP4K5) | %Inh (MAPKAPK2) |
| --- | --- | --- | --- | --- | --- | --- | --- | --- | --- | --- |
| Cc1nnc(-c2ccc3occ(-c4ccc(S(C)=O)cc4)c3n2)o1 (stereo not drawn) | 0% | 0% | 0% | 0% | 1% | 0% | 44% | 0% | 38% | 0% |
| CS(=O)(=O)Nc1ccc(-c2ccnc3[nH]ccc23)cc1 [GSK993273] | 37% | 18% | 58% | 32% | 0% | 30% | 44% | 2% | 0% | 0% |
| CCn1c(-c2nonc2N)nc2cncc(Br)c21 [SB-738004] | 18% | 10% | 0% | 0% | 3% | 40% | 0% | 3% | 0% | 10% |
| CCCC(=O)Nc1n[nH]c2ncccc12 [SB-601436] | 29% | 0% | 5% | 34% | 11% | 5% | 0% | 0% | 0% | 16% |
| COC(=O)c1cccc(NC(=O)NC2CCN(c3ccnc(Nc4cc(OC)c(OC)c(OC)c4)n3)C2)c1 (stereo not drawn) [GSK1379767] | 0% | 0% | 0% | 0% | 7% | 0% | 3% | 15% | 35% | 0% |
| COc1cc(Nc2nccc(N3CCC(NC(=O)c4cccc(C#N)c4)C3)n2)cc(OC)c1OC (stereo not drawn) [GSK1379751] | 0% | 2% | 19% | 0% | 0% | 0% | 0% | 0% | 0% | 0% |
| CN1CCN(CCNc2nc3cc(Oc4ccc(NC(=O)Nc5cc(C(F)(F)F)ccc5F)cc4)ccc3[nH]2)CC1.Cl.Cl [GW768504] | 0% | 0% | 0% | 0% | 0% | 0% | 0% | 1% | 6% | 4% |
| C[C@@H](Oc1cc(-n2cnc3cc(-c4ccncc4)ccc32)sc1C(N)=O)c1ccccc1Cl [GSK479719] | 18% | 91.9% | 10% | 1% | 13% | 24% | 65% | 13% | 85% | 0% |
| Cc1ccc(Nc2ccnc(Nc3ccc4c(c3)CS(=O)(=O)C4)n2)cc1O.Cl [GW579362] | 0% | 27% | 88% | 73% | 29% | 22% | 0% | 52% | 33% | 0% |
| COc1cc2nccc(Nc3ccc(Oc4ccccc4)cc3)c2cc1OC.Cl [GI261656] | 0% | 21% | 0% | 0% | 0% | 0% | 0% | 0% | 0% | 0% |
| CC(C)S(=O)(=O)N1CCN(Cc2ccc3c(c2)nc(NC(=O)c2ccsc2)n3C[C@H](O)c2ccccc2)CC1 [GW635815] | 0% | 8% | 47% | 53% | 53% | 84% | 0% | 45% | 2% | 0% |
| Cn1ccc2ncnc(Oc3ccc(NC(=O)Nc4cc(C(C)(C)C)on4)c(Cl)c3)c21 | 0% | 18% | 9% | 17% | 9% | 0% | 11% | 94% | 25% | 0% |
| CC(C(=O)NC1CCN(c2ccnc(Nc3ccc(F)cc3)n2)C1)c1ccc(Cl)cc1 (stereo not drawn) [GSK1379713] | 0% | 0% | 0% | 0% | 17% | 0% | 0% | 12% | 4% | 26% |
| COc1cccc(OC)c1C(=O)Nc1cccc(-c2nn3ccccc3c2-c2ccnc(Nc3cccc(F)c3)n2)c1 [GSK361065] | 0% | 0% | 7% | 43% | 14% | 5% | 0% | 21% | 67% | 11% |
| CCOC(=O)N1CCC(n2cnc(-c3ccc(F)cc3)c2-c2ccnc(N)n2)CC1 [SB-219952] | 36% | 29% | 6% | 11% | 6% | 0% | 0% | 9% | 4% | 24% |
| COc1ccc(Nc2nccc(N3CCC(NC(=O)c4cccc(C#N)c4)C3)n2)cc1 (stereo not drawn) [GSK1379730] | 0% | 1% | 0% | 0% | 40% | 0% | 0% | 16% | 10% | 0% |
